FLuc inh-1 = Firefly luciferase inhibition profiling of diverse chemical library using quantitative high-throughput screening. Luciferin 4-monooxygenase (Photinus pyralis), P08659. purified P. pyralis luciferase, luminescence, biochemical. Potency, µM (highest dose often 115 µM), most hits filed as inhibitors. 76,000 tested, 2.5% active; further: potency means the concentration at half of the fitted maximal effect; on the % scale 0 is the no-effect control and ±100 the full control effect; nearly all actives have a fitted effect of over 65% in size
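FLuc 10nM, D-luciferin 10uM, ATP 10uM, Mg acetate 10mM, Tris acetate pH 7.5, Tween/BSA; cpd qHTS; enzyme added last; CCD luminescence.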
NIH3T3 tox = Cytotoxic Profiling in NIH 3T3 Cell Line of Diverse Libraries Using Quantitative High-Throughput Screening; NIH 3T3 viability, CellTiter-Glo ATP luminescence, 48-72 h; Potency, µM (highest dose often 96.7 µM), for inactives: at the highest dose activity change, negative = cytotoxicity, hits mostly inhibitors; 94,000 tested, 4.3% active; AID 1345082, 2018; further: potency means the concentration at half of the fitted maximal effect; on the % scale 0 is the no-effect control and ±100 the full control effect; nearly all actives have a fitted effect of over 55% in size
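Cytotoxicity was measured by CellTiter-Glo ATP luminescence after 48 or 72 h compound exposure at 37 °C. Mouse NIH 3T3 fibroblasts were seeded at 400 cells/well and dosed by 23 nL pin transfer.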
HEK cytotox = Cytotoxic Profiling in HEK 293 Cell Line of Diverse Libraries Using Quantitative High-Throughput Screening; 94,000 tested, 6.6% active; AID 1345083, 2018; HEK 293 viability, ATP luminescence (CellTiter-Glo), 48-72 h; Potency, µM (doses to about 115 µM), for inactives: at the top dose activity change, negative = cytotoxicity, usual class: inhibitors; further: potency means the concentration at half of the fitted maximal effect; on the % scale 0 is the no-effect control and ±100 the full control effect; nearly all actives have a fitted effect of over 60% in size
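250 HEK 293 cells/well; compound by pintool; incubated 48 or 72 hr at 37 degree Celsius; CellTiter-Glo added, 10 min RT, luminescence imaged.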
HEK293 viab = GF-AFC viability counterscreen for inhibitors of alpha-synuclein gene (SNCA) expression; Potency, µM (top dose mostly 57.1 µM), for inactives: top-dose activity change, negative = cytotoxicity, most hits filed as cytotoxic; 150,000 tested, 0.12% active; HEK-293-SNCA-luc viability, GF-AFC fluorescence, 24 h;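 further: potency means the concentration at half of the fitted maximal effect; 0% = DMSO-treated cells and -100% = medium-only wells without cells; nearly all actives have a fitted effect of over 30% in size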
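HEK-293-SNCA-luc cells (1500/well) plated 24 h, then exposed 24 h to a dilution series; GF-AFC added 30 min at 37C, fluorescence 405/540 nm; normalised to medium-only and DMSO wells, Hill fit.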
SNCA expr inh = Primary qHTS assay for inhibitors of alpha-synuclein gene (SNCA) expression. HEK-293 SNCA-luciferase knock-in, luminescence, 24 h. Potency, µM (top dose mostly 57.2 µM), for the others: top-dose activity change, negative = inhibition, usual class: inhibitors. 140,000 tested, 0.17% active. AID 1671194, 2021;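 further: potency means the concentration at half of the fitted maximal effect; plate controls were DMSO cells for no effect and cell-free wells for full effect; nearly all actives have a fitted effect of over 45% in size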
IP6K1 inhibitor = Primary qHTS assay for small molecule inhibitors of Inositol hexaphosphate kinase 1 (IP6K1); Inositol hexakisphosphate kinase 1 (Homo sapiens), Q92551; IP6K1 kinase, ADP-Glo luminescence, 2 h; active compounds read low; activity change, % (series mostly up to about 58 µM); 140,000 tested, 0.81% active; in the data active means activity change below about -25%; further: on the % scale 0 is the no-effect control and ±100 the full control effect
Target sequence (Q92551 whole entry, looked up): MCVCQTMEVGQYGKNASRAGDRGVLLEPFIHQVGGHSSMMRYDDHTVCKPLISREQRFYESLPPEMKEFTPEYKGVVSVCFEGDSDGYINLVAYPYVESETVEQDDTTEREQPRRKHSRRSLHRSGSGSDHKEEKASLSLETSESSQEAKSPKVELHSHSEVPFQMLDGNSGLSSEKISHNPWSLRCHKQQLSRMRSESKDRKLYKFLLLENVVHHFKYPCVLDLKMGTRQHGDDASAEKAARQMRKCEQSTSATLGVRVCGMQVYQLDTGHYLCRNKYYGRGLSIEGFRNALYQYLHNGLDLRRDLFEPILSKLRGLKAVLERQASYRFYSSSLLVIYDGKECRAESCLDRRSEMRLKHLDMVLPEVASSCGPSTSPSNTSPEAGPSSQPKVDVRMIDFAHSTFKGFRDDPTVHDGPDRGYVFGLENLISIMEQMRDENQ
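ADP-Glo luminescence measures ADP made by human IP6K1 during a 2 h RT reaction with ATP/IP6 (mix at 1.3 mM/130 uM); top library doses 57.5 and 19.1 uM final.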
FLuc SDR no ATP = Firefly luciferase (FLuc-C-HiBiT) SDR gain of signal screen - without ATP; shares compounds with FLuc inh-1; Purified FLuc-C-HiBiT, Nano-Glo HiBiT luminescence, no ATP; Potency, µM (doses to about 32.7 µM), without a hit: top-dose activation (signal gain), usual class: activators; 1,300 tested, 7.8% active; further: potency means the concentration at half of the fitted maximal effect; nearly all actives have a fitted effect of over 55% in size
FLuc SDR ATP = Firefly luciferase (FLuc-C-HiBiT) SDR gain of signal screen - plus ATP; shares compounds with FLuc inh-1; purified FLuc-C-HiBiT + ATP, HiBiT complementation luminescence; Potency, µM (titrated, usually from 32.7 µM), without a hit: top-dose activation (gain of signal), usual class: activators; 1,300 tested, 8.7% active; AID 1963319, 2024;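 further: signal reports ligand binding via conformational change of the enzyme rather than luciferase catalysis; potency means the concentration at half of the fitted maximal effect; % of control where 0% means no effect; nearly all actives have a fitted effect of over 55% in size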
FLuc inh-2 = Firefly luciferase (FLuc-C-HiBiT) enzymatic inhibition screen - Functional assay; Potency, µM (series often up to 32.7 µM), for the others: at the highest dose activity change, negative = inhibition, usual class: inhibitors; shares compounds with FLuc inh-1; purified FLuc-C-HiBiT enzyme, luciferin luminescence; 1,300 tested, 42% active; AID 1963320, 2024; further: potency means the concentration at half of the fitted maximal effect; on the % scale 0 is the no-effect control and ±100 the full control effect; nearly all actives have a fitted effect of over 70% in size
Starred values were filed as active, the others as inactive; i = inactive; ? = inconclusive; . = no result given; [ ] = dose if it differs, or a comment. An excerpt weighted towards active compounds, which were near 7.3% of everything screened. Unless noted, the call rests on the fitted dose curve; in most records, active means well fitted curve in the direction sought with a large enough effect; inconclusive means small, poorly fitted or top-dose-only effect, or another doubt; inactive means no such curve, though single readings can be large; an effect the other way counts as inactive or inconclusive.

SMILES	FLuc inh-1	NIH3T3 tox	HEK cytotox	HEK293 viab	SNCA expr inh	IP6K1 inhibitor	FLuc SDR no ATP	FLuc SDR ATP	FLuc inh-2
COc1cccc(CC(=O)Nc2ccc(-c3nc4ccccc4s3)cc2Cl)c1	.	.	.	1%	50%	-20	13%	9%	-9%
CCn1c2c(c(=O)n1Cc1ccccc1)CCN(Cc1c[nH]c3ccccc13)C2	i	?	-20%[172 µM]	-3%[87.6 µM]	?	-4	.	.	.
CCCN(C)C(=O)Cc1ccc(N(Cc2ccc(F)cc2)C(=O)c2ccco2)cc1	i	?	?	8%	1%	-1	.	.	.
CCOc1ccc(C(=O)N2CCN(c3cc(-c4ccc(Cl)cc4)[nH]n3)CC2)cc1	i	?	?	-8%	?	10	.	.	.
Cc1ccc(NC(=O)c2ncn(-c3ccccc3)n2)cc1Cl	.	.	.	-9%	170%	-17	16%	13%	?
COc1ccc(-c2cc(C(=O)NCc3ccnc(N)c3)c3c(c2)ncn3C)cc1	i	?	?	-6%[87.6 µM]	8%[87.6 µM]	1	.	.	.
CN(Cc1cccnc1)c1ccc(-c2nc(COc3ccccc3)no2)cn1	7.9µM*	?	25µM*	-11%	31%	15	18%	18%	?
Cc1cccc(CN2CCn3c(nnc3[C@@H]3C[C@@H](O)CN3Cc3ccccc3)C2)c1	i	-22%	-14%	8%[12.5 µM]	24%	3	.	.	.
COc1cccc(F)c1-c1ccc(COc2ccc3c(cnn3CCC(=O)O)c2)cc1	25µM*	?	?	3%[87.6 µM]	16%[87.6 µM]	-9	16%[49.3 µM]	10%[49.3 µM]	?
CN(C)c1ccc(-c2noc([C@@H]3CCCN3Cc3cnc4ccccc4c3)n2)cn1	14µM*	?	?	-20%[87.6 µM]	-39%[87.6 µM]	18	14%[49.3 µM]	11%[49.3 µM]	-2%[49.3 µM]
Fc1ccccc1Cc1cn2cc(-c3ccc(Cl)cc3)nc2s1	.	.	.	-1%	31%	13	20%	?	1.6µM*
CCNC(=O)c1ccc(OC2CCN(C(=O)c3ccnn3C)C2)nc1 (centres undefined)	i	-4%	-18%	0%	-7%	-3	.	.	.
Cc1cc(C(=O)N2CCC(=O)N(Cc3ccc(F)cc3)C(C(C)C)C2)n[nH]1 (centres undefined)	i	-20%	-16%	1%	4%	11	.	.	.
O=C1COc2ccc(NCCc3ccccn3)nc2CN1Cc1ccc(C(F)(F)F)cc1	i	?	?	-12%	6%	1	.	.	.
COCCN1CCC2(C1)CN(C)c1ccc(C(=O)Nc3ccn(C)n3)cc12 (centres undefined)	.	.	.	.	.	.	?	?	10µM*
Cc1ccccc1-c1noc(-c2ccc(NC(C)c3cnn(C)c3)nc2)n1 (centres undefined)	0.32µM*	45µM*	32µM*	?	?	25	?	?	0.99µM*
C[C@H](O)c1onc(-c2ccc(F)cc2)c1C(=O)NC(C)(C)C	i	i	5%[172 µM]	8%[87.6 µM]	27%[87.6 µM]	1	.	.	.
Cc1ccc2c(c1)sc1nc(-c3cc4ccccc4oc3=O)cn12	.	.	.	14%	?	8	29%	?	0.25µM*
Cc1cc(-c2cccc(COc3ccc4c(cnn4CC[S+](C)(=O)[O-])c3)c2)ccn1	13µM*	25µM*	25µM*	-21%[87.6 µM]	10%[87.6 µM]	-9	20%[49.3 µM]	12%[49.3 µM]	?
COc1ccc(NC(=O)N2Cc3[nH]cnc3C[C@H]2c2nc(-c3ccc4ccccc4c3)no2)cc1	i	?	?	?	-19%	14	.	.	.
CN1CCN(c2ccc(-c3cc4c(ccn4C)c(C(=O)NCCC(N)=O)n3)cc2)CC1	7.1µM*	79µM*	71µM*	0%[87.6 µM]	14%[87.6 µM]	6	26%[49.3 µM]	17%[49.3 µM]	14µM*
N#Cc1ccc(C(=O)Nc2ccccc2-c2nc3ccccc3s2)c(F)c1	.	.	.	-8%	0%	-12	14%	9%	2%
O=C(NCC1CCCN(Cc2ncccn2)C1)c1ccc(-c2ccccc2)cc1 (centres undefined)	i	-9%	?	-1%	?	-9	.	.	.
N#Cc1c(-n2ncnc2-c2cccc(Cl)c2)sc2c1CCCCC2	.	.	.	-1%	-5%	-13	29%	?	2µM*
COc1ccc(-c2noc(Nc3ccc(C)c(C)c3)n2)cc1	8.9µM*	?	40µM*	?	40%	7	20%	12%	?
SMILES	FLuc inh-1	NIH3T3 tox	HEK cytotox	HEK293 viab	SNCA expr inh	IP6K1 inhibitor	FLuc SDR no ATP	FLuc SDR ATP	FLuc inh-2
Cc1nn(-c2ccccc2)c2c1C(C(C)C)N(C1CN(C(=O)Nc3ccc(Cl)cc3)C1)C2=O (centres undefined)	.	-26%	-11%	.	.	1	.	.	.
COc1ccc(C(=O)Nc2cc(-c3nc4ccccc4s3)ccc2OC)cc1	.	.	.	-18%	50%	13	13%	10%	?
O=C(c1cc(-c2ccccc2)c2nncn2n1)N1CCOCC1	.	-6%[138 µM]	3%[172 µM]	2%[87.6 µM]	10%[87.6 µM]	-6	.	.	.
Cc1noc(C)c1CN1CC(N2CC(C(=O)NCc3ccccc3)CC2=O)C1 (centres undefined)	.	-5%	0%	-3%	?	0	.	.	.
O=C1OCCN1CCNc1ccc(-c2nc(-c3ccccc3F)no2)cn1	5.6µM*	?	45µM*	-14%	-11%	10	19%	19%	?
O=C(Nc1cccc(-c2cccc(Cl)c2)c1)C1CCN(Cc2cccc(O)c2)CC1	i	?	?	?	?	8	.	.	.
FC(F)(F)C1CN(c2cc(N3CCOCC3)ncn2)CCO1 (centres undefined)	i	-1%	-9%	-19%	-10%	12	.	.	.
Cc1ccc(C(=O)NCCn2cccc2-c2nc(-c3ccc4c(c3)OCO4)no2)cn1	13µM*	?	28µM*	-29%	36%	1	26%	17%	?
CC1=C[C@@H](CNC(=O)CCC(=O)O)[C@H](C(C)C)C[C@H]1Cc1nc2ccc(Cl)cc2[nH]1	i	-25%[174 µM]	-23%[172 µM]	-10%[87.6 µM]	-2%[87.6 µM]	13	.	.	.

Screening data as filed in PubChem.
